Source: PubChem BioAssay (NCI)
This is part of a sample that, as a whole, favours compounds with a hit. Of some 83,000 tested, about 20% had one in any assay.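 Results are percent growth after 48 hours of single-concentration exposure. 100 means growth as in untreated cells, lower positive values show inhibition; negative values down to -100 show cell death.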 The source made the active and inactive calls. Rule for the calls: active = growth percent below 10; inactive = the rest.

system: K-562 leukemia; assay: NCI-60 one-dose screen, 48 h (100 = growth as untreated, 0 = no growth, -100 = all killed); conditions: 10 µM unless noted

SMILES	growth
O=C1/C(=C/c2ccc(O)cc2)COc2ccc(-c3ccccc3)cc21	39.3% (inactive)
CC(=O)N1N=C(c2cccc(Nc3ccncc3)c2)CC1c1ccc2c(c1)OCO2 (stereo not drawn)	27.4% (inactive)
Clc1nc(Cl)c2ncn(CCOCCn3cnc4c(Cl)nc(Cl)nc43)c2n1	-62.9% (active)
COc1ccc(/C=C2\COc3ccc(-c4ccccc4)cc3C2=O)cc1O	2.96% (active)
Cc1c2c(cc[n+]1Cc1ccccc1)c1ccc(OCC3CCCCC3)cc1n2CC1CCCCC1	-45.9% (active)
CC[N+](CC)(CCCC(C)[N+]1(Cc2ccccc2)C(C)=CC=C1C)Cc1ccccc1 (stereo not drawn)	54.6% (inactive)
CN1C(=O)N(C)[C@H]2NC(NN)=N[C@H]21	98.9% (inactive)
O=C(Nc1cccc(Cl)c1)Oc1c(Br)c(Br)c(Br)c(Br)c1Br	78.5% (inactive)
NC(=O)c1ncn(C2OC(CO)C(O)C2O)n1 (stereo not drawn)	61.1% (inactive)
COc1cc(/C=C/C(=O)c2c(C)oc3nc[nH]c(=O)c23)ccc1O	111% (inactive)
COc1cc(NCCCN(CC(C)C)CC(C)C)c2ncccc2c1	110% (inactive)
O=[N+]([O-])c1cccc(-c2nc(-c3ccc(Cl)cc3Cl)cn2-c2ccccc2)c1	43.5% (inactive)
O=C(N/N=C/c1ccc(F)cc1)c1ccccc1Nc1cccc(C(F)(F)F)c1	83.9% (inactive)
COc1ccc(Cn2nc(-c3cc(OC)c(OC)c(OC)c3)c3c2CCc2cnoc2-3)cc1OC	18.9% (inactive)
Fc1ccc(C2CC(c3cccc(Nc4ccncc4)c3)=NN2c2ccccc2)cc1 (stereo not drawn)	0.671% (active)
CCn1cc(C2NC(=O)c3ccccc3N2)c2cccc(C)c21 (stereo not drawn)	3.49% (active)
Cc1nc2sc(C(=O)Nc3ccccc3)c(N)c2cc1C(=O)c1ccc(C(F)(F)F)cc1	101% (inactive)
CC(=O)c1c(C)[nH]c(-c2nc3ccc(N4CCN(C)CC4)cc3[nH]2)c1-c1ccccc1	24.7% (inactive)
CCC1(CC)NC(=O)c2c(c3ccc(Cl)c(Cl)c3n2C)C1C#N (stereo not drawn)	91.4% (inactive)

SMILES	growth
O=C(Nc1ccc(F)cc1)c1c(NC(=O)C(F)(F)F)sc2c1CCCCC2	6.57% (active)
O=C(NCCN1CCOCC1)OCc1nc2nc(Cl)nc(N3CCOCC3)c2[nH]1	6.62% (active)
CC(C)[N+](C)(CCOC(COc1ccccc1)COc1ccccc1)C(C)C	53% (inactive)
COc1ccc(C(=O)c2cc3c(N)c(C(=O)Nc4cccc(Cl)c4C)sc3nc2C)cc1	2.9% (active)
COc1ccccc1/C=C1\Oc2cc(OCCCN3CCCC3)ccc2C1=O	4.95% (active)
CCc1nc(C)cn1C(=O)OCc1nc2nc(Cl)nc(N3CCOCC3)c2[nH]1	1.14% (active)
CN1CCN(c2cc(F)c(NC3=C(Cl)C(=O)c4ncccc4C3=O)c(F)c2)CC1	-0.834% (active)
COc1ccc(Cl)cc1NC(=O)c1c(NC(=O)C(F)(F)C(F)(F)F)sc2c1CCCCC2	17.6% (inactive)
COc1ccccc1/C=C1\COc2ccc(-c3ccccc3)cc2C1=O	3.54% (active)
O=C(O)CCCCCCCCCCCCCCC(=O)O	109% (inactive)
NC(=O)C1(N2CCCCC2)CCN(CCCC(=O)c2ccc(F)cc2)CC1	10.8% (inactive)
CCN1C(=O)/C(=c2\sc3n(c2=O)NC2C(N=3)N(CC)C(=O)N2CC)c2ccccc21 (stereo not drawn)	10.2% (inactive)
CCCCCCCCCCCCCCCC(=O)OC[C@@]1(O)C[C@@]23CC[C@@H]4C(C)(C)[C@H](O)CC[C@@]4(C)[C@@H]2CC[C@H]1C3	98% (inactive)
CCOC(=O)c1ccc(Nc2ccnc(SCC(=O)c3ccc(C#N)cc3)n2)cc1	50.6% (inactive)
O=S(=O)(c1cccc(NC2=Nc3cccc4cccc2c34)c1)N1CCCC1	19.3% (inactive)
COc1ccccc1N1CCN(C(=O)c2ccc3nc(NC(=O)c4ccc(NCCc5ccccc5)c([N+](=O)[O-])c4)sc3c2)CC1	86% (inactive)
CCN(CC)CCOC(COc1cc(C)cc(C)c1)COc1cc(C)cc(C)c1	2.57% (active)
COc1ccc(Nn2c(SCC(=O)Nc3nc(-c4ccc(Cl)cc4)cs3)nc(C)c2C)cc1	26.9% (inactive)
CC1=CC2(C)/C=C(C)/C=C\CC(O)/C=C3/C=CC(=C4C(=O)OC2(CC1C)C4=O)OC3 (stereo not drawn)	2.75% (active)
